Measurements: PubChem BioAssay (NCI)
The panel holds about 79,000 compounds, 15% with a hit somewhere; the sample as a whole holds those more often. The source made the active and inactive calls. No stated cut-off is given here; in the data, active means growth inhibition above about 70%; inactive means the rest.

Experiments:
[1] = NCI Yeast Anticancer Drug Screen. Data for the rad50 strain (AID 155);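 further: 0% = growth of vehicle-only cultures of the same strain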; conditions: S. cerevisiae rad50 strain growth inhibition; at 50.0 µM; stronger effect = higher value
How it was run: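 Cells are treated with compound, grown, and their growth is then scored against vehicle-only cultures of the same repair-deficient yeast strain.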

[2] = NCI Yeast Anticancer Drug Screen. Data for the mec2-1 strain (AID 157); conditions: S. cerevisiae mec2-1 strain, at 50.0 µM, stronger effect = higher value
How it was run: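 Each compound was tested on mec2-1 yeast, a strain altered in DNA damage repair or cell cycle control. Growth inhibition is reported relative to vehicle.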

[3] = NCI Yeast Anticancer Drug Screen. Data for the sgs1 mgt1 strain (AID 161);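 further: 0% = growth of cultures given vehicle only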; conditions: S. cerevisiae sgs1 mgt1 strain, at 50.0 µM, stronger effect = higher value
How it was run: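 Mutant yeast exposed to compound; growth scored against vehicle-only wells.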

[4] = NCI Yeast Anticancer Drug Screen. Data for the cln2 rad14 strain (AID 165);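 further: 0% = growth equal to vehicle treated cultures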; conditions: S. cerevisiae cln2 rad14 strain, at 50.0 µM, stronger effect = higher value
How it was run: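 Test compounds were added to cln2 rad14 yeast cultures; inhibition of growth was then determined by comparison with vehicle treatment.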

[5] = NCI Yeast Anticancer Drug Screen. Data for the bub3 strain (AID 167); conditions: S. cerevisiae bub3 mutant strain, at 50.0 µM, stronger effect = higher value
How it was run: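 Part of a panel of yeast mutants defective in DNA damage repair or cell cycle regulation. Each strain is grown with compound, and inhibition is calculated relative to solvent-treated cultures.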

[6] = NCI Yeast Anticancer Drug Screen. Data for the mlh1 rad18 strain (AID 175); conditions: S. cerevisiae mlh1 rad18 strain growth inhibition; at 50.0 µM; stronger effect = higher value
How it was run: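 Inhibition values reflect reduced growth of mutant yeast versus vehicle-treated controls following compound exposure; the mutations affect DNA damage repair.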

Measured: growth inhibition

Cc1cccc2c1C1C(CC2=O)C(=O)c2ccccc2C1C (stereo not drawn)
inactive: [1] 7% | [2] -17.8% | [3] 3.5% | [4] 8.9% | [5] 11.6% | [6] 11.5%

O=C(O)CCSC1(SCCC(=O)O)CCCCC1
inactive: [1] -23.9% | [2] -17.9% | [3] -8.55% | [4] -3.25% | [5] -9% | [6] -23.6%

COC(=O)NC(CI)c1ccccc1 (stereo not drawn)
inactive: [1] 14.7% | [2] -5.8% | [3] 7.55% | [4] 8.85% | [5] -6.35% | [6] 23.9%

C[N+]1(C)C/C(=C\c2ccncc2)C(=O)/C(=C/c2ccncc2)C1
inactive: [1] 0.3% | [2] -2.45% | [3] 14.3% | [4] 5.3% | [5] 1.1% | [6] -10.2%

O=C(C[n+]1cccc2ccccc21)c1ccc(F)cc1
inactive: [1] -0.05% | [2] -10.3% | [3] 18.1% | [4] 17% | [5] 10.2% | [6] -3%

CC(C)COC(=O)C(=O)OCC(C)C
inactive: [1] 14.9% | [2] 23.1% | [3] -6.45% | [4] 34% | [5] -5.05% | [6] -14.7%

C=CCOC(OCC=C)C(C)C
inactive: [1] -0.5% | [2] -12.2% | [3] -13.9% | [4] -3.4% | [5] -23.4% | [6] -3.4%

Cc1cn(C2CC(O)C(CO)O2)c(=O)nc1NCc1cccs1 (stereo not drawn)
inactive: [1] 0.8% | [2] 2% | [3] -8.55% | [4] -9.15% | [5] -4.55% | [6] 2.95%

CCOC(=O)C1=C(C)N(NC(N)=O)C2(O)CCCC(=O)C12C (stereo not drawn)
inactive: [1] 5.35% | [2] -0.45% | [3] 0.65% | [4] -52.2% | [5] -3.8% | [6] 2.2%

CCOc1ccc2[nH]c(C)c(CC(=O)O)c2c1
inactive: [1] -3.7% | [2] -9.25% | [3] -13.5% | [4] -16.4% | [5] 9.3% | [6] -7.2%

c1ccc2nc3c(nc2c1)sc1nc2ccccc2n13
inactive: [1] 9.65% | [2] 3.4% | [3] -11.9% | [4] 10.9% | [5] 8.3% | [6] 17.1%

Nc1c(Cl)ncnc1Nc1ccc(O)cc1
inactive: [1] -3.85% | [2] -1.2% | [3] 5.2% | [4] 5.8% | [5] 24.8% | [6] 1.4%

Cc1ccc(S(=O)(=O)NC(Cc2ccc(O)cc2)C(=O)O)cc1 (stereo not drawn)
inactive: [1] 1.5% | [2] -8.4% | [3] 5.25% | [4] -57.2% | [5] 12.6% | [6] 35.5%

CC1(C)N=C(N)N=C(N)N1c1cccc(/C=C/c2ccc([N+](=O)[O-])cc2)c1
inactive: [1] 2.45% | [2] -7.35% | [3] -6.1% | [4] -43% | [5] -3.3% | [6] 9.75%

COC(=O)c1ccc(C(=O)OC)c(O)c1O
inactive: [1] 11.3% | [2] 27.9% | [3] 8.85% | [4] -2.85% | [5] 12.8% | [6] 16.4%

COC(=O)C(C)OP(=O)(OC(C)C(=O)OC)OC(C)C(=O)OC (stereo not drawn)
inactive: [1] 0.4% | [2] -3.55% | [3] -4.75% | [4] -4.05% | [5] 15.1% | [6] 2.7%

COc1ccc(NC(=O)Oc2cccc(NC(C)=O)c2)c(OC)c1
inactive: [1] 13.8% | [2] 8.7% | [3] 10.1% | [4] 4.35% | [5] 12.4% | [6] 8.65%

CC(CN(C)C)Oc1ccc2c(c1)C(=O)C(C)C2 (stereo not drawn)
inactive: [1] -25.6% | [2] -5.25% | [3] 4.85% | [4] -28.9% | [5] 22.1% | [6] -22.6%

CC1CCC2c3c([nH]c4ccccc34)C3C(=O)N(C4CCCCC4)C(=O)C3C2C1 (stereo not drawn)
inactive: [1] 5.65% | [2] 0.25% | [3] 1.8% | [4] 3.05% | [5] 4.1% | [6] 2.25%

O=C(O)c1cc(S(=O)(=O)O)ccc1O
inactive: [1] 9.7% | [2] 18% | [3] -9.9% | [4] -29.9% | [5] -16.7% | [6] -13.2%

CCOC(=O)CCCCCSc1n[nH]c(=O)[nH]c1=O
inactive: [1] -7.5% | [2] -11% | [3] -21.9% | [4] 5.75% | [5] 6.15% | [6] -4.2%

CCN(Cc1ccccc1)c1ccccc1C
inactive: [1] 12% | [2] -6.85% | [3] 10.8% | [4] 0% | [5] 7.65% | [6] 1.45%

Cc1ccc(NC(=O)C(C)C)cc1
inactive: [1] -14% | [2] -16.6% | [3] -13.4% | [4] -24.2% | [5] -19.1% | [6] -21.2%

Clc1ccc(-c2nnc(C34CC5CC(CC(C5)C3)C4)o2)cc1
inactive: [1] -12.1% | [2] -8.65% | [3] -11.3% | [4] 2.3% | [5] -8.5% | [6] -18.6%

CC1SC2=NC3=C(c4ccccc4C3=O)C(c3ccc(Br)cc3)N2C1=O (stereo not drawn)
inactive: [1] -37.5% | [2] -15.9% | [3] -36.3% | [4] -15.8% | [5] -37% | [6] -32.8%

CN1CCC(C(O)c2ccccc2)CC1 (stereo not drawn)
inactive: [1] 3.95% | [2] -3.8% | [3] -6.15% | [4] -24.4% | [5] 3.95% | [6] 5.5%

Cc1cn(C2CC(O)C(CO)O2)c(=O)nc1NC1CC1 (stereo not drawn)
inactive: [1] -7% | [2] 3.45% | [3] -1% | [4] -13% | [5] 0.6% | [6] 3.15%

COCNC(=O)NCC(F)(F)C(F)(F)C(F)(F)C(F)(F)C(F)(F)C(F)(F)C(F)(F)F
inactive: [1] -9.9% | [2] 7.6% | [3] -1.2% | [4] 15.9% | [5] -5.7% | [6] 28.5%

O=C1OC(CC(=O)c2ccc(Cl)c(Cl)c2)C(Cl)=C1Cl (stereo not drawn)
inactive: [1] 43.1% | [2] 12.3% | [3] 33.1% | [4] 29.9% | [5] 30% | [6] 52.7%

CCOC(=O)c1cc(C)nc2c(Cl)cc(Cl)cc12
inactive: [1] 13% | [2] 10.8% | [3] -34.4% | [4] -2.9% | [5] 10.4% | [6] 7.95%

CCc1cccc(CC)c1NC(=O)Nc1cc(Cl)ccc1C
inactive: [1] 1.8% | [2] 6.45% | [3] 5.4% | [4] -8.45% | [5] 30.1% | [6] 7.9%

O=c1oc2ccc([N+](=O)[O-])cc2cc1-c1csc(-c2ccccc2)n1
inactive: [1] 3% | [2] -9.35% | [3] -7.05% | [4] 7.45% | [5] -26.3% | [6] -48.8%

O=[N+]([O-])c1ccc(N/N=C/c2ccccc2Cl)cc1
inactive: [1] 8% | [2] 12.4% | [3] 26.4% | [4] -1.3% | [5] 36.4% | [6] 31.4%

CN(C)c1ccc(/C=N/NS(=O)(=O)c2ccc(N)cc2)cc1
inactive: [1] -4.4% | [2] -9.95% | [3] 18.8% | [4] -3.45% | [5] -32.2% | [6] -12.6%

COc1ccc(C2OC3=Nc4ccccc4NC3C2=O)cc1OC (stereo not drawn)
inactive: [1] 11% | [2] 16.3% | [3] 20.7% | [4] 5.25% | [5] 15.3% | [6] 16.4%

COC(=O)NN=C1C(C)(C)C(=O)C1(C)C
inactive: [1] -20.7% | [2] -21.8% | [3] -25.4% | [4] 6.05% | [5] -29.4% | [6] -20.1%

CC(=O)OCC12C(OC(C)=O)C(=O)C3C(OC(C)=O)C14OC3(C)COC(=O)c1cccnc1C(C)C(C)C(=O)OC(C(OC(C)=O)C2OC(C)=O)C4(C)O (stereo not drawn)
inactive: [1] -24.6% | [2] -31.4% | [3] -24.1% | [4] 7.85% | [5] -16.1% | [6] -85%

CCN(CC)C(=O)C1(C)NS(=O)(=O)c2ccccc2C1=O (stereo not drawn)
inactive: [1] -7.05% | [2] 10.1% | [3] -4.15% | [4] -31.9% | [5] -10.8% | [6] -9.45%
